This is an account of results in PubChem BioAssay AID2284369 (EPA ToxCast).

Results filed as inconclusive are left out. Active and inactive are the calls of the source. How the source made its calls: active means hit-call score of the fitted dose curve at least 0.9, where 1 is the maximum; inconclusive means response in the unintended direction; inactive means score below 0.9.

For the test, the system named is frog Estrogen Receptor (ER1), gene 398734. In words: ATG_frER1_EcoTox2: Attagene TRANS-FACTORIAL EcoTox-2 HepG2 Assay for frog Estrogen Receptor (ER1). The method, then: ATG_EcoTox2 is a cell-based, multiplexed assay created by modifying the existing Attagene TRANS-FACTORIAL system to include a panel of nuclear receptors from some or all the following species: human (Homo sapiens), african clawed frog (Xenopus laevis), rainbow trout (Oncorhynchus mykiss), japanese medaka (Oryzias latipes), and zebrafish (Danio rerio). The ECOTOX2-FACTORIAL format uses HepG2, a human liver cell line, with measurements taken at 24 hours after chemical dosing in a 24-well plate. ATG_frER1_EcoTox2 is one of 29 assay components calculated in the ATG_EcoTox2 assay. It is designed to make measurements of mRNA induction, a form of inducible reporter, as detected with fluorescence intensity signals by Reverse transcription polymerase chain reaction (RT-PCR) and Capillary electrophoresis technology.The assay endpoint ATG_frER1_EcoTox2 was analyzed in the positive analysis fitting direction relative to DMSO as the negative control and baseline of activity. Using a type of inducible reporter, measures of mRNA for gain-of-signal activity can be used to understand the reporter gene at the transcription factor-level as they relate to the gene ER. Furthermore, this assay endpoint can be referred to as a primary readout, because this assay has produced multiple assay endpoints where this one serves a reporter gene function. To generalize the intended target to other relatable targets, this assay endpoint is annotated to the nuclear receptor intended target family, where the subfamily is steroidal.
Human liver HepG2 cells are transiently transfected with multiple reporter transcription units (MRTUs) in 6-well plates using FuGene 6 reagent (Roche; 3 ml FuGene/1 mg DNA). The MRTU constructs are regulated by a cis-regulating element (promoter). Each RTU expresses a GAL4-UAS that regulates the transcription of a nearby target reporter gene sequence. A major difference between the CIS and TRANS system is that in CIS activities of endogenous TFs are measured, whereas the TRANS assay evaluates changes in activities of exogenous, chimeric NR-Gal4 proteins. […] At the end of 24 hour incubation, total RNA was isolated using TriZol reagent (Invitrogen). The isolated RNA is then reverse-transcribed using oligo(dT) primer and Mo-MLV reverse transcriptase (Invitrogen) with DNAse I (Ambion) treatment for 30 min. The one-tenth of the produced cDNA was amplified by PCR using Taq DNA polymerase (Invitrogen) and two reporter sequence-specific primers. […] The fragments were purified using Qiaquick PCR columns (Qiagen), analyzed on an ABI 3130xL genetic analyzer (Applied Biosystems) with peak positions identified by using a set of X-rhodamine (ROX)-labeled MapMarker1000 molecular weight standards (BioVentures). […]
For `CCCCOCN(C(=O)CCl)c1c(CC)cccc1CC`, the result was inactive.

The term AC50 denotes the concentration giving half of the maximal activity seen. With `O=C(O)C(F)(F)C(F)(F)C(F)(F)C(F)(F)C(F)(F)C(F)(F)C(F)(F)F`, the concentration at half-maximal activity (AC50) is 75 µM (active).

Take `O=S(=O)(O)C(F)(F)C(F)(F)C(F)(F)C(F)(F)C(F)(F)C(F)(F)F`: the result was inactive.

On to `O=P(Oc1ccccc1)(Oc1ccccc1)Oc1ccccc1`, for which the call was inactive.
